# Pf growth 48h – inhibits P. falciparum growth in the first generation, 48 h. Potency, µM (titrated, usually from 28.7 µM), usual class: inhibitors. actives 5.9% (n = 310,000). AID 504832. P. falciparum luciferase growth in erythrocytes, 48 h; active means well fitted inhibition curve with a large enough effect; inconclusive means small, poorly fitted or top-dose-only effect, or another doubt; inactive means no such curve, though single readings can be large or run the other way
#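 Parasite viability was followed by luminescence of a genomically integrated firefly luciferase. Cultures held 0.1% parasitemia at 2% hematocrit (final), incubated under 5% CO2 at 37 C.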
# SARS PLpro yeast-1 – SARS-CoV PLP inhibition in yeast; S. cerevisiae expressing SARS-CoV PLpro, growth rescue; Potency, µM (highest dose often 32.9 µM), actives largely listed as activators; actives 0.19% (n = 330,000); AID 485353; further: nearly all actives have a fitted effect of over 55% in size
# Pf growth 96h – P. falciparum growth inhibition at 96 hours. actives 6.9% (n = 320,000). Potency, µM (doses to about 28.7 µM), most hits filed as inhibitors. AID 504834. P. falciparum luciferase reporter growth, 96 h; active means well fitted inhibition curve with a large enough effect; inconclusive means small, poorly fitted or top-dose-only effect, or another doubt; inactive means no such curve, though single readings can be large or run the other way
#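 Readout is luminescence from an integrated firefly luciferase in P. falciparum. Red cells, 2% hematocrit and 0.05% parasitemia final, were cultured with compound through two parasite generations (96 hours) at 37 C, 5% CO2.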
# RE007 growth inh – less growth of the S. pombe RE007 Vpr strain; S. pombe RE007 Vpr strain, BacTiter-Glo ATP luminescence, 24 h; Potency, µM (series often up to 92.2 µM), most hits filed as inhibitors; actives 0.21% (n = 360,000); active means well fitted falling curve with a large enough effect; inconclusive means small, poorly fitted or top-dose-only effect; inactive means no such curve, though single readings can be large or run the other way; further: nearly all actives have a fitted effect of over 50% in size
#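 Fission yeast RE007 carrying one integrated HIV-1 vpr copy, seeded at OD 0.01 in PMG+AL medium with 23 nL pinned compound. Grown 24 h at 30 degrees; viability read by BacTiter-Glo luminescence after 5 min.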
# NS1 inh – influenza NS1 inhibition; actives 0.4% (n = 270,000); Potency, µM (highest dose often 46.1 µM); further: actives are rising curves; nearly all actives have a fitted effect of over 50% in size
#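 In this qHTS, NS1 from influenza A is expressed in budding yeast, where it slows growth. Cells are switched from glucose to 2% galactose medium (pH 6.0, -URA), treated with compound, and growth recovery is read at OD600.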
# SARS PLpro yeast-2 – Inhibits SARS-CoV PLP in yeast, hit validation; shares compounds with SARS PLpro yeast-1; yeast expressing SARS-CoV PLpro, growth phenotype rescue; calls only; actives 19% (n = 1,000); AID 652038; call rule not given here
# A number is an active result; . = inactive; ? = inconclusive; / = no result given; + = active, no number. Shown are actives, neighbours in structure and some others; about 9.5% of the full set was active somewhere. Unless noted, the call rests on the fitted dose curve.
SMILES,Pf growth 48h,SARS PLpro yeast-1,Pf growth 96h,RE007 growth inh,NS1 inh,SARS PLpro yeast-2
CC(C)C1Oc2ccccc2N(CC(=O)N(Cc2ccccn2)CC2CCCO2)C1=O (stereo not drawn),.,1.8µM,.,.,.,.
Cc1nn(CC(=O)NCCc2ccc(Cl)cc2)c(=O)c2cccn12,.,.,.,.,.,/
CCN(C(=O)CSc1ccc(S(=O)(=O)N2CCOCC2)cn1)c1ccccc1,?,.,?,.,/,/
Cc1cc(C)c(S(=O)(=O)N2CCCOC2CNC(=O)C(=O)NCCCn2ccnc2)c(C)c1 (stereo not drawn),.,?,.,.,.,?
CN(C)c1ccc(-c2nc3ccccn3c2/N=C/c2ccc(Br)cc2)cc1,?,/,.,?,.,.
CCOC(=O)C1CCN(C(=O)CN(c2cc(Cl)ccc2OC)S(=O)(=O)c2ccccc2)CC1,14.7µM,?,?,.,.,.
Cc1c(C(=O)OCC2CCCO2)[nH]c2c1C(=O)CC(c1ccco1)C2 (stereo not drawn),?,?,/,.,.,.
CCOc1ccc(S(=O)(=O)NCCC(=O)N2CCN(C(C)=O)CC2)cc1,/,/,/,.,/,/
Cc1c(C(=O)NCc2ccco2)oc2c(F)cccc12,?,.,.,.,/,/
O=CNc1cc(-c2cccc(O)c2)cn2c(-c3ccc(F)cc3)cnc12,/,/,/,.,/,/
O=C(O)COc1ccccc1/C=N/NC(=O)CNC(=O)c1ccco1,.,0.4µM,.,.,.,.
Cc1cc(C)cc(NC(=O)C(=O)NCc2ccccn2)c1,.,?,.,.,.,.
CCCCCC(=O)NNC(=S)NC(=O)c1cccc([N+](=O)[O-])c1,.,11.2µM,?,/,.,.
O=C(O)COc1ccccc1C(Nc1ccccn1)c1cc(Cl)c2cccnc2c1O (stereo not drawn),.,5µM,.,.,.,.
COc1cccc(NC(=O)C(NCCC(C)C)c2ccccc2)c1 (stereo not drawn),/,.,?,.,.,/
Cc1ccc(CNC(=O)COc2ccc(S(=O)(=O)N3CCOCC3)cc2)cc1,.,.,?,.,/,/
CC(=O)Oc1ccccc1N1C(=O)c2ccc(C(=O)O)cc2C1=O,.,.,.,.,.,/
COc1ccc(/C(N)=N/OC(=O)c2cccc([N+](=O)[O-])c2C)cc1OC,/,?,13µM,.,.,.
CCOC(=O)COc1c(Cl)cc(C2NC(=S)NC(c3ccccc3)=C2C(C)=O)cc1OCC (stereo not drawn),?,?,?,.,.,.
O=C(c1cccc2ccccc12)N1CCN(Cc2ccccc2F)CC1,.,.,?,.,.,/
CCc1ccccc1NC(=S)N(CCCN1CCOCC1)Cc1cccs1,.,?,2.62µM,.,.,.
N#CC1=C(N)Oc2c(c(=O)oc3ccccc23)C1c1cccnc1 (stereo not drawn),.,?,?,.,.,.
O=C(NNC(=S)NC(=O)c1cccnc1)c1ccc(Cl)cc1,?,.,.,.,.,/
C[n+]1ccccc1/C=C/c1ccc(F)c(F)c1,?,.,.,.,.,/
CCCCn1c(CN(Cc2ccccc2)Cc2ccccc2)nc2c1c(=O)n(C)c(=O)n2C,/,/,/,.,.,/
SMILES,Pf growth 48h,SARS PLpro yeast-1,Pf growth 96h,RE007 growth inh,NS1 inh,SARS PLpro yeast-2
CCCCNC(=O)N1CCc2ccccc2C1,.,3.16µM,.,.,.,.
O=C(Cn1nc(-c2ccccc2)c2ccccc2c1=O)Nc1ccc(O)cc1,.,.,.,.,.,/
COC(=O)[C@@]1(Cc2ccc(OC)cc2)[C@H]2c3cc(C(=O)N4CCCC4)n(Cc4ccccc4)c3C[C@H]2CN1C(=O)c1ccccc1,/,/,/,.,/,/
O=c1c2ccccc2nc(COc2ccccc2)n1/N=C/c1cc([N+](=O)[O-])ccc1O,2.6µM,5.6µM,?,?,.,?
COC(=O)[C@@]1(Cc2ccc(OC)cc2)[C@H]2c3cc(C(=O)N4CCCC4)n(CCc4ccc(OC)c(Br)c4)c3C[C@H]2CN1C(=O)c1ccccc1,/,/,/,.,/,/
CCOc1ccc(S(=O)(=O)N2CCCC(C(=O)N3CCCC3)C2)cc1 (stereo not drawn),.,.,.,.,.,/
CCOC(=O)[C@H]1[C@H]2COc3ccc(Br)cc3[C@@H]2N2C(=O)CN(Cc3ccco3)C(=O)[C@@]12C,?,?,?,.,/,.
O=C(Nc1ccccn1)c1ccc([N+](=O)[O-])o1,?,10µM,?,?,.,.
Cc1ccn2c(CCc3nnc4cc(C)ccn34)nnc2c1,/,/,/,/,.,/
CCCC(=O)NC(c1ccc2c(c1)OCO2)c1cc(Cl)c2cccnc2c1O (stereo not drawn),?,2.82µM,.,.,.,.
COc1ccc(C2C=C(C34CC5CC(CC(C5)C3)C4)NC(=S)N2)cc1OC (stereo not drawn),?,14.1µM,9.28µM,.,.,+
Cc1ccc(C)c(N2CC(=O)N(c3cc(C)ccc3C)CC2=O)c1,.,?,/,.,.,.
Cc1cc(/C=N/n2c(COc3ccccc3C)nc3ccccc3c2=O)c(O)c([N+](=O)[O-])c1,3.3µM,3.5µM,?,.,?,+
Cc1ccc2[nH]c(C)c(/C=C/c3cc[n+](C)cc3)c2c1,?,.,.,?,.,/
Cc1cccc(NC(=S)NC2CCCC2)c1,.,?,.,.,.,+
COc1ccc(C(NC(C)=O)c2ccc3cccnc3c2O)c(OC)c1 (stereo not drawn),1.7µM,2.2µM,3.3µM,.,.,+
CC(C)n1cnnc1SCC(=O)NC(=O)c1ccccc1,.,?,.,.,/,.
C[N+](C)(C)C(C1=CCCC1=O)c1ccccc1 (stereo not drawn),/,/,/,/,.,/
CCOc1cc(CNCCc2ccccc2)ccc1OCC(=O)NC(C)(C)C,?,17.8µM,.,.,.,.
COCC(=O)Oc1c(Sc2ccccc2[N+](=O)[O-])c(C)nn1C(C)(C)C,?,.,?,.,/,/
CC(C)(C)c1ccc(C(=O)N/C(N)=N/c2nc3ccccc3o2)cc1,/,?,.,.,?,.
Cc1cc(C)cc(NC(=O)N2CCCN(Cc3c(F)cccc3Cl)CC2)c1,?,.,?,.,.,/
COc1ccc(CC(=O)NNC(=O)c2cnccn2)cc1,.,.,.,.,.,/
O=C(CN1C(=O)C2C3C=CC(C3)C2C1=O)NCc1ccccc1 (stereo not drawn),.,?,.,.,.,.
COc1ccccc1C(CNC(=O)c1cccc(S(=O)(=O)N2c3ccccc3CC2C)c1)N(C)C (stereo not drawn),/,/,/,.,/,/
CCOC(=O)C1=C(C)N=c2s/c(=C\c3ccc(O)c([N+](=O)[O-])c3)c(=O)n2C1c1ccccc1OC (stereo not drawn),?,.,.,.,.,/
